{
  "source": "PubChem BioAssay (NCI)",
  "note": "This is part of a sample that, as a whole, favours compounds with a hit. Of some 83,000 tested, about 20% had one in any assay.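 Cells were grown in 96-well plates and exposed to the test compound at a single concentration for 48 hours; results are reported as percent growth, with values below 10 considered active.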 A number with no mark means an inactive call. The source made the active and inactive calls.",
  "data": [
    {"tested_on": "MCF7 breast", "test": "NCI-60 one-dose screen, 48 h (100 = growth as untreated, 0 = no growth, -100 = all killed)", "settings": "10 µM unless noted", "experimental": "Growth inhibition of the MCF7 human tumor cell line is measured as a screen for anti-cancer activity. Cells are grown in 96 well plates and exposed to the test compound for 48 hours. Compounds are tested at a single concentration, which is 10^-5 M for most compounds. The reported endpoint is percent growth (GI% or GIPRCNT), where numbers from 0 - 100% represent growth inhibition, and numbers from -100% - 0 represent cell death. For example, a value of 40 represents 60% growth inhibition. A value of 0 means no net growth occurred over the course of the experiment. A value of -40 indicates 40% of cells at the beginning of the experiment died by the end of the experiment. A value of -100 means all cells are dead at the end of the experiment.\nNCI-60 Human Tumor Cell Lines Screen was performed using the standard one-dose NCI protocol, which is described in more detail at https://dtp.cancer.gov/discovery_development/nci-60/default.htm.\nCompounds with GIPRCNT values below 10 were considered active. Activity score was based on GIPRCNT using the following formula: […]\nScore is 0 for GIPRCNT values of 100 or above, 50 for GIPRCNT values of 0, and 100 for GIPRCNT values of -100.", "values": [
      {"molecule": "COc1cc(C2CC(c3ccc(Cl)cc3)=NN2C(C)=O)ccc1Oc1ccnc2cc(Cl)ccc12", "note": "(stereo not given)", "growth": "42.5%"},
      {"molecule": "COc1cc(/C=C2\\CN(C(=O)OC(C)(C)C)C/C(=C\\c3ccc(O)c(OC)c3)C2=O)ccc1O", "growth": "85.9%"},
      {"molecule": "C=C1C(=O)O[C@H]2[C@H]1CC/C(COC(=O)NCc1[nH]nc3ccccc13)=C\\CC[C@@]1(C)O[C@@H]21", "growth": "17.9%"},
      {"molecule": "C=C(C)[C@@H]1CC[C@]2(C(=O)O)CC[C@]3(C)[C@H](CC[C@@H]4[C@@]5(C)C[C@@H](CC#Cc6ccc(C(C)=O)s6)[C@H](O)C(C)(C)[C@@H]5CC[C@]43C)[C@@H]12", "growth": "55%"},
      {"molecule": "COc1cc(OC)c(C(=O)/C=C/c2cccc(OC(C)=O)c2)cc1CC=C(C)C", "growth": "44.6%"},
      {"molecule": "CCN(C(=O)CCl)C(C)(C)C(SSSC(c1ccc(Cl)cc1)C(C)(C)N(CC)C(=O)CCl)c1ccc(Cl)cc1", "note": "(stereo not given)", "growth": "57.1%"},
      {"molecule": "Cc1c2c(cc3c1[nH]c1ccccc13)C=NCC2", "growth": "60.8%"},
      {"molecule": "CNC(=O)OC1C(O[C@H]2C[C@H]3[C@@H]4CC=C5C[C@@H](O)CC[C@]5(C)[C@H]4CC[C@]3(C)[C@H]2[C@H](C)C(=O)CCC(C)C)OCC(O)C1OC1OCC(O)C(O)C1OC(=O)c1ccc(OC)cc1", "note": "(stereo not given in full)", "growth": "3.66% (active)"},
      {"molecule": "CCOC(=O)c1cc(N)nc2ccccc12", "growth": "107%"},
      {"molecule": "C[Si](C)(C)C(c1ccccc1)c1ccccc1", "growth": "106%"},
      {"molecule": "CC(C)(C)[Si](C)(C)OC1[C@@H](CNC(N)=O)O[C@@H](n2cnc3c(NC(=O)Nc4ccccc4)ncnc32)[C@H]1O[Si](C)(C)C(C)(C)C", "note": "(stereo not given in full)", "growth": "17.9%"},
      {"molecule": "CC(C)(C)[Si](C)(C)OC1[C@@H](O[Si](C)(C)C(C)(C)C)[C@@H](CNC(=O)NC(=O)NC(=O)CCl)O[C@H]1n1cnc2c(NC(=O)Nc3ccccc3)ncnc21", "note": "(stereo not given in full)", "growth": "37.8%"},
      {"molecule": "CCOC(=O)c1cnc(SCC)nc1SC#N", "growth": "87.7%"},
      {"molecule": "CCN(CC)CCNC(=O)C(F)(F)C(F)(F)C(F)(F)F", "growth": "108%"},
      {"molecule": "N=C(N)c1ccc(-c2ccc(-c3cccs3)s2)cc1F", "growth": "-68.5% (active)"},
      {"molecule": "Cc1cccc(N=NC(=S)NNc2cccc(C)c2)c1", "growth": "92.8%"},
      {"molecule": "CN1C(=O)N(C)C2C1NN=c1s/c(=C\\c3ccc(C(F)(F)F)cc3)c(=O)n12", "note": "(stereo not given)", "growth": "12%"},
      {"molecule": "Nc1ccc(C2=NNC(=O)Cc3cc4c(cc32)OCCO4)cc1Cl", "growth": "18.8%"},
      {"molecule": "CCOC(=O)C1OC2(CCCC2)OC1C(=O)OCC", "note": "(stereo not given)", "growth": "98.2%"},
      {"molecule": "CC(CN1CCN(CC(C)Nc2ccnc3cc(Cl)ccc23)CC1)Nc1ccnc2cc(Cl)ccc12", "note": "(stereo not given)", "growth": "10.6%"},
      {"molecule": "CC(=O)N1N=C(C2C(=O)N(C)C(=O)N(C)C2=O)CC1c1ccccc1C(=O)O", "note": "(stereo not given)", "growth": "101%"},
      {"molecule": "O=C(NCCN1CCCC1)n1cc(-c2ccncc2)c(-c2cc(O)cc(Cl)c2)n1", "growth": "96.2%"},
      {"molecule": "C=C1C(=O)O[C@H]2[C@H]1CC/C(COC(=O)NCc1ccc(Cn3c(=O)sn(CCCl)c3=O)cc1)=C\\CC[C@@]1(C)O[C@@H]21", "growth": "31.7%"},
      {"molecule": "COc1ccc2nc(C)cc(Sc3nc4ccccc4s3)c2c1", "growth": "15.9%"},
      {"molecule": "CC[C@]1(O)C[C@H]2CN(CCc3c([nH]c4ccccc34)C(C(=O)OC)(c3cc4c(cc3OC)N(C)[C@H]3[C@@](O)(C(=O)OC)[C@H](OC(C)=O)[C@]5(CC)[C@@H]6C[C@@H]6CN6CC[C@]43[C@@H]65)C2)C1", "note": "(stereo not given in full)", "growth": "4.81% (active)"},
      {"molecule": "Oc1ccccc1-c1nnc(COc2ccc(Cl)cc2Cl)o1", "growth": "20.6%"},
      {"molecule": "O=c1nc(-c2ccccc2)c2cc(-c3ccc(N4CCOCC4)cc3)ccc2[nH]1", "growth": "71.2%"},
      {"molecule": "CCN(CC)c1ccc(/C=C2/NC(=O)NC2=O)cc1", "growth": "6.89% (active)"},
      {"molecule": "C#C[C@]1(O)CC[C@H]2[C@@H]3CC=C4c5sc(-c6cccc(Br)c6)nc5CC[C@]4(C)[C@H]3CC[C@@]21C", "growth": "55.3%"},
      {"molecule": "O=C1C=CN2C(=O)CC=CC2[C@@H]1O", "note": "(stereo not given in full)", "growth": "96.5%"},
      {"molecule": "COc1cc(-c2nc(-c3ccc(-c4nc5ccc(F)cc5[nH]4)cc3)no2)cc(OC)c1OC", "growth": "41.1%"},
      {"molecule": "CC1=CCC2C1CC=C(C)C(CC[C@H]1[C@@](C)(O)CCC3OC(C)(C)[C@H](OC(=O)c4ccccc4)CC[C@@]31C)C2(C)C", "note": "(stereo not given in full)", "growth": "74.9%"},
      {"molecule": "O/N=C1\\c2ccccc2-c2ccc(Br)cc21", "growth": "91.1%"},
      {"molecule": "CCOC(=O)Nc1ccc2nc(Sc3ccc(Cl)cc3)sc2c1", "growth": "16.7%"},
      {"molecule": "COc1ccc(-c2nc3ccccc3n3cccc23)cc1", "growth": "81.9%"},
      {"molecule": "O=C(Cc1ccc([N+](=O)[O-])cc1)Oc1ccccc1", "growth": "107%"},
      {"molecule": "COc1cc(/C=C/c2cc(/C=C/c3ccc(O)c(OC)c3)n(C(=O)Nc3ccc(F)c(Cl)c3)n2)ccc1O", "growth": "2.06% (active)"},
      {"molecule": "NC(N)=NC1CCCCC1", "growth": "96.4%"},
      {"molecule": "CCOC(=O)N1C2CCC(C2)N1C(=O)OCC", "growth": "90.1%"},
      {"molecule": "O=C(CC(=O)C(F)(F)C(F)(F)C(F)(F)F)c1cc2ccccc2o1", "growth": "103%"}
    ]}
  ]
}
